Results reported in PubChem BioAssay (EPA / NIEHS).
Activity calls are given as the source filed them. The calls were made as follows: active = hit-call score of the fitted dose curve at least 0.9, where 1 is the maximum; inactive = score below 0.9.

Legend:
[1] = ATG_CRE_CIS: Attagene CIS-FACTORIAL HepG2 Assay for human cAMP Responsive Element (CRE) binding protein 3 (AID 2282926); details: HepG2 CRE cis-reporter, Attagene multiplexed mRNA; actives raise or lower the signal
Procedure, shortened: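 Induced reporter mRNA from a CRE cis element, measured in HepG2 among many multiplexed units at 24 h. Detection used RT-PCR plus capillary electrophoresis of fluorescent fragments; DMSO served as negative control.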

[2] = target: CCAAT/enhancer-binding protein beta (Homo sapiens) (UniProt P17676); test: ATG_C_EBP_CIS: Attagene CIS-FACTORIAL HepG2 Assay for human CCAAT/Enhancer Binding Protein (C/EBP) beta (AID 2282927); details: HepG2 Attagene cis-factorial transcription factor reporter; actives raise or lower the signal
Procedure, shortened: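 Changes in reporter mRNA, rather than exogenous chimeric receptor activity, reflect native C/EBP signalling in transfected HepG2 cells dosed for 24 h; transcripts are detected by RT-PCR and capillary electrophoresis.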

[3] = ATG_CMV_CIS: Attagene CIS-FACTORIAL HepG2 Assay for human CMV (Internal Marker) (AID 2282928); details: HepG2 CMV promoter reporter, transcription factor profiling; actives raise or lower the signal;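 also: endpoint acts as a background internal control marker rather than a target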
Procedure, shortened: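 24 h chemical treatment, HepG2 with transient multi-reporter transfection; RNA → oligo(dT) RT → PCR → 6-FAM extension → HpaI digest → CE fluorescence. Bidirectional fit, DMSO negative control.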

[4] = ATG_DR4_LXR_CIS: Attagene CIS-FACTORIAL HepG2 Assay for human Liver X Receptor (LXR), DR4 submotif (AID 2282929); details: HepG2 Attagene DR4 cis-reporter, mRNA transcription; actives raise or lower the signal
Procedure, shortened: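 HepG2, transient MRTU transfection, cis-element (DR4) promoter; 24 h compound exposure; total RNA → oligo(dT) RT → PCR → 6-FAM primer extension → HpaI cut → CE. Gain/loss vs DMSO, bidirectional fit.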

[5] = target: Aryl hydrocarbon receptor (Homo sapiens) (UniProt P35869); test: ATG_Ahr_CIS: Attagene CIS-FACTORIAL HepG2 Assay for human Aryl Hydrocarbon Receptor (Ahr) (AID 2282930); details: HepG2 AhR cis-factorial reporter transcription; actives raise or lower the signal
Procedure, shortened: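 HepG2, transient MRTU (cis) transfection, 24 h exposure. RNA → cDNA → PCR → 6-FAM primer extension → HpaI 2 h 37 C → CE. Fit: bidirectional, DMSO baseline.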

[6] = ATG_AP_1_CIS: Attagene CIS-FACTORIAL HepG2 Assay for human Activator Protein 1 (AP-1) (AID 2282931); details: HepG2 Attagene cis-factorial AP-1 reporter mRNA; actives raise or lower the signal
Procedure, shortened: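 Transient MRTU transfection of HepG2 → 24 h chemical treatment → RNA isolation, RT-PCR, 6-FAM labelling, HpaI digest → capillary electrophoresis. Fit: bidirectional, DMSO negative control.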

[7] = ATG_AP_2_CIS: Attagene CIS-FACTORIAL HepG2 Assay for human Activator Protein 2 (AP-2) (AID 2282932); details: HepG2 AP-2 cis-reporter, Attagene transcription factor profiling; actives raise or lower the signal
Procedure, shortened: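 Transiently transfected HepG2 cells are exposed to chemical for 24 h. Reporter transcripts are then measured as fluorescence following RT-PCR and capillary separation, and gain- or loss-of-signal is fitted relative to DMSO.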

[8] = ATG_BRE_CIS: Attagene CIS-FACTORIAL HepG2 Assay for human Bone Morphogenetic Protein (BMP) Response Element (BRE) (AID 2282933); details: HepG2 BMP response element reporter, Attagene transcription factor profiling; actives raise or lower the signal
Procedure, shortened: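 Transient MRTU transfection of human HepG2 liver cells; 24 h compound treatment; total RNA isolated, reverse-transcribed, PCR-amplified, 6-FAM labelled, HpaI-cut, capillary electrophoresis. DMSO = negative control/baseline, bidirectional fit.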

[9] = target: Transcription factor E2F1 (Homo sapiens) (UniProt Q01094); test: ATG_E2F_CIS: Attagene CIS-FACTORIAL HepG2 Assay for human E2F Transcription Factor 1 (AID 2282935); details: HepG2 Attagene cis-reporter, E2F reporter RNA transcripts; actives raise or lower the signal
Procedure, shortened: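 Fluorescent RT-PCR products, digested with HpaI for 2 h at 37 C, are separated by capillary electrophoresis. Source RNA comes from transfected HepG2 cultures treated for 24 h.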

[10] = ATG_E_Box_CIS: Attagene CIS-FACTORIAL HepG2 Assay for human Enhancer Box (E-box) (AID 2282936); details: HepG2 E-box cis-reporter transcription, actives raise or lower the signal
Procedure, shortened: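 Fluorescent reporter fragments separated by capillary electrophoresis gave the signal; mRNA came from HepG2 cells transfected with cis-element reporters and treated 24 h. Curves fitted bidirectionally relative to DMSO controls.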

[11] = ATG_M_61_CIS: Attagene CIS-FACTORIAL HepG2 Assay for M61 Transcription Factor (Internal Marker) (AID 2282937); details: HepG2 Attagene CIS-FACTORIAL M61 internal marker reporter; actives raise or lower the signal
Procedure, shortened: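 Human liver HepG2, transient MRTU transfection (cis promoter elements), 24 h compound. Total RNA → oligo(dT) RT → PCR → FAM label → HpaI → CE. Internal background marker; bidirectional fitting, DMSO = baseline.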

[12] = ATG_EGR_CIS: Attagene CIS-FACTORIAL HepG2 Assay for human Early Growth Response 1 (EGR1) (AID 2282938); details: HepG2 Attagene CIS-FACTORIAL EGR reporter mRNA; actives raise or lower the signal
Procedure, shortened: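 Transient transfection of human HepG2 with multiple cis-regulated reporter units, chemical exposure 24 h, total RNA isolated. Reverse transcription, PCR, fluorescent labelling and capillary electrophoresis quantify reporter transcripts; activity fitted bidirectionally against DMSO.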

[13] = ATG_M_19_CIS: Attagene CIS-FACTORIAL HepG2 Assay for M19 Transcription Factor (Internal Marker) (AID 2282939); details: HepG2 Attagene CIS-FACTORIAL M19 internal marker reporter; actives raise or lower the signal
Procedure, shortened: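 Transfect HepG2 with MRTU reporter library → dose chemical, 24 h → isolate total RNA, reverse-transcribe with oligo(dT) → PCR, 6-FAM label, HpaI cut (2 h, 37 C) → capillary electrophoresis. Bidirectional fit vs DMSO.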

[14] = ATG_ERE_CIS: Attagene CIS-FACTORIAL HepG2 Assay for Estrogen Response Element (ERE) (AID 2282940); details: HepG2 ERE cis-reporter, Attagene RNA transcript; actives raise or lower the signal
Procedure, shortened: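 Transient MRTU transfection of human HepG2; cis-element promoters; 24 h dosing; total RNA → RT (oligo dT) → PCR → 6-FAM primer extension → HpaI digest → CE fluorescence. Bidirectional fit, DMSO baseline.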

[15] = ATG_Ets_CIS: Attagene CIS-FACTORIAL HepG2 Assay for human Erythroblast Transformation Specific (ETS) (AID 2282941); details: HepG2 ETS cis-reporter transcription, actives raise or lower the signal
Procedure, shortened: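 Cis-regulated reporter mRNA induction in HepG2 (transient transfection), 24 h exposure, RT-PCR plus capillary electrophoresis detection; DMSO serves as negative control and baseline.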

[16] = ATG_FoxO_CIS: Attagene CIS-FACTORIAL HepG2 Assay for human Forkhead box O (FoxO) (AID 2282943); details: HepG2 Attagene cis-reporter, FoxO element, mRNA; actives raise or lower the signal
Procedure, shortened: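 Human hepatoma HepG2 cells carry transiently introduced reporter transcription units controlled by cis promoter elements. Chemical treatment lasted 24 h, and mRNA signal was compared with DMSO.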

[17] = ATG_GATA_CIS: Attagene CIS-FACTORIAL HepG2 Assay for human GATA Binding Protein (AID 2282944); details: HepG2 GATA cis-element reporter, Attagene multiplex mRNA; actives raise or lower the signal
Procedure, shortened: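 Transient MRTU transfection, HepG2, 24 h compound exposure. Total RNA → oligo(dT) RT → PCR → 6-FAM primer extension → HpaI cut → CE. Bidirectional fit vs DMSO.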

[18] = ATG_GLI_CIS: Attagene CIS-FACTORIAL HepG2 Assay for human Zinc Finger Protein GLI1 (AID 2282945); details: HepG2, Attagene cis-factorial reporter mRNA, GLI element; actives raise or lower the signal
Procedure, shortened: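 Bidirectional curve fits relative to DMSO, using reporter mRNA levels from RT-PCR plus capillary electrophoresis. Cells were HepG2 transiently carrying cis-regulated reporter constructs, harvested 24 h after dosing.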

[19] = target: Hepatocyte nuclear factor 3-beta (Homo sapiens) (UniProt Q9Y261); test: ATG_FoxA2_CIS: Attagene CIS-FACTORIAL HepG2 Assay for human Forkhead box A2 (FOXA2) (AID 2282942); details: HepG2 cis-reporter transcription factor activity, 24 h; actives raise or lower the signal
Procedure, shortened: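 Transient MRTU transfection of HepG2 liver cells; 24 h treatment; total RNA → oligo(dT) RT → PCR → FAM primer extension → HpaI cut → CE. Bidirectional fit vs DMSO.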

Measured: AC50

Sequence of Aryl hydrocarbon receptor (Homo sapiens) (P35869 whole entry, looked up): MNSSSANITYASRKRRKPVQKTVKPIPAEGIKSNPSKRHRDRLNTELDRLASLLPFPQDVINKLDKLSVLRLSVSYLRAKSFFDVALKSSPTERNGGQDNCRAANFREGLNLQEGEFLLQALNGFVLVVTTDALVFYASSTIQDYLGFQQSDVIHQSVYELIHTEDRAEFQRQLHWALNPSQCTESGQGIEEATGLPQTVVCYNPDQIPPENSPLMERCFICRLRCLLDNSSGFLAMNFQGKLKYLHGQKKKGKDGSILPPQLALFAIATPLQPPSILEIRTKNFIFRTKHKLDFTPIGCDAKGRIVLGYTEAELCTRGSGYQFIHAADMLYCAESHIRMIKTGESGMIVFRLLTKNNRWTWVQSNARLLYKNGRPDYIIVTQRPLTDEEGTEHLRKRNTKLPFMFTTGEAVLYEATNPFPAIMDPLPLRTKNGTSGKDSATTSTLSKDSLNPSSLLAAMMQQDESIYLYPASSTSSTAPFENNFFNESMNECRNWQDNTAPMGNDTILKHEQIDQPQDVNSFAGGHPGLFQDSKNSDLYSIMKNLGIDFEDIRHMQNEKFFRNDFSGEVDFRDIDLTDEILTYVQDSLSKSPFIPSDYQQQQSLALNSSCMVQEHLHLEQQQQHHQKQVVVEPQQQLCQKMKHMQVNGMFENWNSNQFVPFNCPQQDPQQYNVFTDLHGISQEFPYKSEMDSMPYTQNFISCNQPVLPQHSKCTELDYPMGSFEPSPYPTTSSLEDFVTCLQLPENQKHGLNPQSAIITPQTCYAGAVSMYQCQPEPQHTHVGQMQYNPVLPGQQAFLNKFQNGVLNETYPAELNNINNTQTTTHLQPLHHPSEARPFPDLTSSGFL
Sequence of Transcription factor E2F1 (Homo sapiens) (Q01094 whole entry, looked up): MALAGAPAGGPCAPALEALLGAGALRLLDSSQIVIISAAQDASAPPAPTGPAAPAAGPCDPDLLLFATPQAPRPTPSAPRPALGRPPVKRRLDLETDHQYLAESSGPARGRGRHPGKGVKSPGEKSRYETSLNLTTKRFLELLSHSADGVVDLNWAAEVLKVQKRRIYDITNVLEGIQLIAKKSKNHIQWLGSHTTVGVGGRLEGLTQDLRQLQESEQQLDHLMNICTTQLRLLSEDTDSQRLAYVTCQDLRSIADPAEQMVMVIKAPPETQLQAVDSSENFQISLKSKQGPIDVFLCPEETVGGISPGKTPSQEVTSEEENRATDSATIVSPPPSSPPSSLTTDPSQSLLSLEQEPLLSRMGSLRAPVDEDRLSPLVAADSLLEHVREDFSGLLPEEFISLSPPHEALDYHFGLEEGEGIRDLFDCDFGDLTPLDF
Sequence of Hepatocyte nuclear factor 3-beta (Homo sapiens) (Q9Y261 whole entry, looked up): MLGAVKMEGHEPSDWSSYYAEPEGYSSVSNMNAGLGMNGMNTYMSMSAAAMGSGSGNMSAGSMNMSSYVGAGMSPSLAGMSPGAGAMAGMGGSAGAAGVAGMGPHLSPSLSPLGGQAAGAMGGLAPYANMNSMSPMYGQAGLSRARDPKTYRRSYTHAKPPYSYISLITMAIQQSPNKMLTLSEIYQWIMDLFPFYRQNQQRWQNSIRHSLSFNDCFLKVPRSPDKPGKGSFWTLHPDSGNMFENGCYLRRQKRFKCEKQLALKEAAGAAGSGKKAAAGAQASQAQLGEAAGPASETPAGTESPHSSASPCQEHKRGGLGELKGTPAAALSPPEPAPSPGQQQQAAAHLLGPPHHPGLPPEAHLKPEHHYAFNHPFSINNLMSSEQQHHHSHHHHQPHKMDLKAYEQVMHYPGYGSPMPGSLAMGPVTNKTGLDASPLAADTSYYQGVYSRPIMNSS
Sequence of CCAAT/enhancer-binding protein beta (Homo sapiens) (P17676 whole entry, looked up): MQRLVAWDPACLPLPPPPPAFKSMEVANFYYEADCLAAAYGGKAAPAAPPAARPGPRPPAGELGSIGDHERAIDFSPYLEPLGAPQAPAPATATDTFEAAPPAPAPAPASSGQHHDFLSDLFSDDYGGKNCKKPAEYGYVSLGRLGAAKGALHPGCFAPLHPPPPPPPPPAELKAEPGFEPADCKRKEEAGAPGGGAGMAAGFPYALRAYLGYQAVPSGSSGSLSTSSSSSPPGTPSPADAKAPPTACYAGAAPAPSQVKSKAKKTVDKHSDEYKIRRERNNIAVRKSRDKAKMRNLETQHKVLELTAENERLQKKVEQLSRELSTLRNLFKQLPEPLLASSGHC

CC(C)(C)NC(N)=O
not listed: [19]
inactive: all other assays above

O=Nc1ccc(Nc2ccccc2)cc1
active: [2] 8.78 µM | [3] 8.52 µM | [4] 25.3 µM | [5] 33.4 µM | [10] 9.04 µM | [12] 37.7 µM | [19] 47.9 µM | [18] 55 µM
inactive: all other assays above

CC(=O)OCc1ccc2c(c1)OCO2
not listed: [14]
inactive: all other assays above

C=CC(=O)OCC(O)COc1ccccc1 (configuration not stated)
active: [4] 32 µM | [7] 26.8 µM | [8] 82.8 µM | [10] 38.8 µM | [12] 64.3 µM
not listed: [16]
inactive: all other assays above

C=CC(C)(C)O
not listed: [19]
inactive: all other assays above

CCCCOCCOCCOCCOCCO
not listed: [15]
inactive: all other assays above

Cc1ccc2ccccc2n1
active: [5] 18.3 µM
not listed: [14]
inactive: all other assays above

NC(=O)Nc1ccc(Cl)cc1
inactive: all assays above

OC1C(O)C(O)C(O)C(O)C1O (configuration not stated)
active: [5] 70.3 µM
inactive: all other assays above

CC(C)(N)CO
not listed: [19]
inactive: all other assays above

c1ccc2sc(SN(C3CCCCC3)C3CCCCC3)nc2c1
active: [3] 8.13 µM | [5] 49.1 µM | [6] 11.9 µM
not listed: [19]
inactive: all other assays above

ClCCCl
not listed: [15] | [19]
inactive: all other assays above

c1ccc(CCCc2ccccn2)cc1
active: [9] 72.7 µM
inactive: all other assays above

O=C1O[C@@H]2[C@@H](O)[C@H](O)O[C@@H]2[C@H]1O
inactive: all assays above

CC(CCO)CCCC(C)(C)O (configuration not stated)
not listed: [14]
inactive: all other assays above

CC(CN1c2ccccc2Sc2ccccc21)N(C)C (configuration not stated)
active: [4] 33.4 µM | [7] 40.6 µM | [9] 33.4 µM | [10] 55.5 µM | [12] 25.2 µM
not listed: [14]
inactive: all other assays above

O=c1oc(=O)c2cc3c(=O)oc(=O)c3cc12
not listed: [14] | [15]
inactive: all other assays above

CCCCO
not listed: [14] | [16]
inactive: all other assays above

CC(C)[C@H]1CC[C@@H](C)CC1=O
not listed: [14]
inactive: all other assays above

c1ccc2[nH]ccc2c1
active: [5] 14.6 µM
not listed: [13] | [14]
inactive: all other assays above

S=C(S)NCCNC(=S)S
not listed: [13] | [14]
inactive: all other assays above

N#Cc1nc(Cl)c(Cl)c(Cl)c1Cl
active: [2] 6.82 µM | [3] 7.02 µM | [4] 3.14 µM | [6] 6.02 µM | [7] 4.74 µM | [8] 5.89 µM | [10] 5.53 µM | [12] 4.56 µM | [15] 2.25 µM | [19] 6.82 µM | [16] 5.92 µM | [17] 3.71 µM | [18] 5.39 µM
inactive: [1] | [5] | [9] | [11] | [13]

CC(C)(Oc1ccc(CCNC(=O)c2ccc(Cl)cc2)cc1)C(=O)O
not listed: [13] | [15]
inactive: all other assays above

CCCCCNCCCCC
not listed: [14] | [19]
inactive: all other assays above

CC(C)=CCCC(C)CC=O (configuration not stated)
not listed: [14] | [15]
inactive: all other assays above

Cc1cc(C2(c3cc(C)c(O)cc3C)OS(=O)(=O)c3ccccc32)c(C)cc1O
active: [5] 44.5 µM | [14] 2.74 µM
not listed: [13] | [16]
inactive: all other assays above

Nc1cc([N+](=O)[O-])ccc1Cl
active: [5] 20.2 µM
not listed: [14] | [16]
inactive: all other assays above

CCCC(=O)C(C)=O
not listed: [13]
inactive: all other assays above

CN(CCOc1ccc(CC2SC(=O)NC2=O)cc1)c1ccccn1 (configuration not stated)
active: [14] 0.0823 µM
not listed: [13]
inactive: all other assays above
